Source: PubChem (several laboratories)
phage Ecoli inh: growth loss of phage-infected E. coli, primary screen, RecBCD inhibitor project, absorbance, with phage, HTS. inhibition, % at 11.9 µM. 0.26% of 360,000 active. AID 651602, 2012; in the data active = inhibition above about 11%
E coli growth-1: E. coli V3065 growth inhibition, primary screen, counter-screen for AddAB inhibitor project, absorbance, OD600. 18 h. inhibition, % at 11.9 µM. 0.27% of 330,000 active. AID 449728, 2010;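 active = inhibition above the campaign's mean inhibition across all tested compounds plus 3 SD, cut at about 9.9% in these data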;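 also: uninfected addAB+ strain grown without phage in ampicillin broth; 0% = DMSO wells and 100% = ciprofloxacin 0.95 µg/ml wells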
AddAB inh: growth inhibition of E. coli expressing H. pylori AddAB, primary screen, AddAB inhibitor project, absorbance | inhibition, % at 11.9 µM | 0.29% of 330,000 active | AID 435030, 2010; in the data active = inhibition above about 12%;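 also: 0% = vehicle wells of infected cells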
E coli growth-2: E. coli growth inhibition, primary screen, OD600. OD600 absorbance (concentration not given with the values). 0.21% of 330,000 active. AID 1053175, 2014. Escherichia coli growth, 23 h; stronger effect = lower value;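 active = OD600 absorbance below the run mean of sample wells minus 3.6 SD, in any replicate, cut at about 0.56 in these data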
Tat export inh: E. coli Tat export inhibitors, primary screen, MC4100, TorA-mCherry reporter, fluorescence, single point; inhibition, % at 10 µM; 0.036% of 340,000 active;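 active = mean replicate inhibition at least 50% and at least half of replicates individually reaching 50%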;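 also: exported cargo escapes ClpAP degradation while cytoplasmic cargo is degraded and loses fluorescence; 0% = median of neutral control wells and 100% = median of NaSCN control wells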
RecBCD conf: growth loss of phage-infected RecBCD+ E. coli, confirmation, RecBCD inhibitor project, absorbance, E. coli V66, T4 gene 2 phage. shares compounds with phage Ecoli inh. E. coli V66 + T4 2- phage, growth OD. inhibition, % at 11.9 µM. 45% of 890 active. AID 651982, 2013;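 active = mean inhibition over triplicates exceeding the hit threshold derived in the original primary screen, cut at about 11% in these data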
Ecoli viability: E. coli viability inhibition, counter-screen for RecBCD inhibitor project, absorbance, high throughput | shares compounds with phage Ecoli inh | absorbance (OD) growth | inhibition, % at 11.9 µM | 29% of 890 active | AID 651983, 2013; in the data active = inhibition above about 20%;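 also: E. coli strain V66 grown with compound alone and no phage infection; 0% = bacteria with DMSO vehicle only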
AddAB counter: growth loss of phage-infected AddAB-carrying E. coli, confirmation, counter-screen for RecBCD inhibitor project, absorbance, E. coli V3065, T4 phage | shares compounds with phage Ecoli inh | E. coli expressing H. pylori AddAB + T4 phage, OD growth; gene 2 mutant T4, recBCD-deleted host | inhibition, % at 11.9 µM | 45% of 890 active;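 active = mean inhibition above the solvent-only control wells' mean plus 3 SD, cut at about 22% in these data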;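 also: higher means less bacterial growth from phage killing when AddAB is blocked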
* = called active by the depositor; nt = no result shown. An excerpt weighted towards active compounds, which were near 0.5% of everything screened.

SMILES | phage Ecoli inh | E coli growth-1 | AddAB inh | E coli growth-2 | Tat export inh | RecBCD conf | Ecoli viability | AddAB counter
COc1nccnc1NS(=O)(=O)c1ccc(N=Cc2c(C)[nH]n(-c3ccc(Cl)cc3)c2=O)cc1 | 6.5 | 4.7 | 3.2 | 0.678 | nt | nt | nt | nt
CCOC(=O)O[C@]1(C(=O)COC(=O)CC)CCC2C3CCC4=CC(=O)C=C[C@]4(C)C3C(O)C[C@@]21C (some centres not stated) | nt | nt | nt | 0.68 | nt | nt | nt | nt
COc1cc(-c2nnc(COC(=O)c3ccc([N+](=O)[O-])o3)o2)cc(OC)c1OC | 12.3* | nt | nt | nt | nt | -2.4 | -0.3 | 14.2
COc1cc2c(cc1OC)-c1nnc(C)n1C(C)(C)C2 | 1.6 | -3.2 | 0.5 | 0.699 | -0.9 | nt | nt | nt
Oc1c(Cl)cc(Cl)cc1C=NNC(=S)NC1CC2C=CC1C2 (configuration not stated) | nt | nt | nt | 0.704 | nt | nt | nt | nt
CC(=NNc1nc2ccccc2o1)c1cc2ccccc2cn1 | 11.7* | nt | nt | nt | 7.1 | 10.6 | 11.6 | 18.4
CON=C(C(=O)NC1C(=O)N2C(C(=O)O)=C(CSc3nc(=O)c(=O)[nH]n3C)CSC12)c1csc(N)n1 (configuration not stated) | 101.5* | nt | nt | nt | -22.2 | 102.1* | 103.1* | 102.7*
Cc1cc(N/N=C/c2ccc(N(C)C)cc2)c2ccccc2n1 | 12.5* | -1.9 | 5.3 | nt | -6.4 | -3.4 | -3.8 | 4.1
CCOC(=O)CC1c2ccc(C(F)(F)F)cc2S(=O)(=O)N1Cc1ccccc1 (configuration not stated) | nt | nt | nt | 0.671 | nt | nt | nt | nt
CC(=NNc1nc2ccc(Cl)cc2o1)c1ccccc1 | nt | nt | nt | 0.659 | nt | nt | nt | nt
Nn1c(SCc2cccc(Br)c2)nnc1-c1ccncc1 | 99.6* | -5.1 | -3.5 | 0.645 | 8.9 | 2.0 | 1.5 | -0.1
O=C(C1=CC(c2csc3ccccc23)CC(OCCCCO)O1)N1CCN(Cc2ccc3c(c2)OCO3)CC1 (configuration not stated) | nt | nt | nt | 0.691 | nt | nt | nt | nt
COc1cccc(N=Nc2ccc(O)c3ncccc23)c1 | 13.1* | 6.5 | 8.2 | nt | -14.2 | 4.7 | 6.5 | 11.0
CCCOc1ccc(CNC(=O)c2ccc3nc(N4CCOCC4)sc3c2)cc1 | 25.5* | -0.8 | -0.7 | 0.747 | -12.5 | -0.6 | -0.3 | 4.0
CC(C)CN1C(Nc2ccccc2)=NCC1C (configuration not stated) | nt | nt | nt | 0.682 | nt | nt | nt | nt
Cc1ccc(/C=N/NS(=O)(=O)c2ccc([N+](=O)[O-])cc2)o1 | 3.0 | -2.4 | 3.0 | nt | 3.3 | nt | nt | nt
COc1ccc(/C=N/Nc2ncnc(Cl)c2N)cc1OC | 3.3 | -0.1 | 1.1 | nt | -1.0 | nt | nt | nt
Cc1ccc(NC(=S)Nc2ccc(OC(F)F)c(Cl)c2)cc1F | 11.0* | 1.3 | 2.1 | 0.632 | 5.6 | 6.1 | 7.1 | 4.7
O=Cc1cccnc1SCc1ccccc1 | 99.2* | -1.2 | 1.0 | 0.701 | -1.0 | -6.4 | -5.9 | -0.1
COc1ccc(C)cc1N=Nc1ccc(O)c2ncccc12 | 18.3* | nt | nt | 0.735 | -6.9 | 5.5 | 8.3 | 18.9
COc1ccccc1NC(=S)NC(NC(=O)c1ccco1)C(Cl)(Cl)Cl (configuration not stated) | 11.4* | 8.3 | 11.3 | 0.641 | -23.2 | 2.3 | 4.5 | 6.9
CCC(C)NC(=O)C1c2ccccc2C(=O)N1Cc1cc(OC)ccc1OC (configuration not stated) | 14.1* | 1.4 | -0.5 | 0.72 | 2.9 | 1.3 | 0.7 | 3.0
